PubChem BioAssay (NCI)
The panel holds about 83,000 compounds, 20% with a hit somewhere; the sample as a whole holds those more often.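 In brief: 96-well plates, 48 h treatment, single concentration, percent growth endpoint.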 Unmarked numbers belong to inactive results. Calls of active or inactive are those of the source. The calls were made as follows: active = growth percent below 10; inactive = the rest.

Test system: COLO 205 colon
Assay: NCI-60 one-dose screen, 48 h (100 = growth as untreated, 0 = no growth, -100 = all killed)
Conditions: 10 µM unless noted

| Structure (SMILES) | growth |
| --- | --- |
| CCOC(=O)c1cc(C(=O)c2cc(OC)cc(OC)c2)n2ncccc12 | -13.2% (active) |
| CO[C@H]1/C=C/O[C@@]2(C)Oc3c(C)c(O)c4c(O)c(c5c(nc6cc(C)ccn65)c4c3C2=O)NC(=O)/C(C)=C\C=C\[C@H](C)[C@H](O)[C@@H](C)C(O)[C@@H](C)[C@H](OC(C)=O)[C@@H]1C (stereo partly specified) | 0.546% (active) |
| CN1CCN(Cn2nc(-c3cc(Cl)cc(Cl)c3Cl)oc2=S)CC1 | 110% |
| COC1=C(OC)C(=O)C(CCCCCCCCCCO)=C(C)C1=O | 102% |
| COCCn1cc(-c2nc(-c3cc4cccnc4n3C)cs2)c2cc(OC)ccc21 | 50.4% |
| O=C(/C=C/c1ccc(Cl)cc1)c1ccc(-n2cc(CN3CCN(c4cc5c(cc4F)c(=O)c(C(=O)O)cn5C4CC4)CC3)nn2)cc1 | 97.1% |
| Cc1ccc(S(=O)(=O)c2nc(-c3ccccc3)oc2S(C)=O)cc1 (stereo unspecified) | -79.3% (active) |
| CNC(=O)c1cc(Oc2ccc3nc(NC(=O)Nc4ccc(F)cc4F)sc3c2)ccn1 | 87.1% |
| CCCCN(CCC#N)C(N)=O | 120% |
| COc1cccc(/C=C2\CCc3ccccc3C2=O)c1 | 112% |
| C#Cc1c(I)n(C2OC(CO[Si](C)(C)C(C)(C)C)C3OC(C)(C)OC32)c(=O)[nH]c1=O (stereo unspecified) | -88.2% (active) |
| COc1cc(/C=C2\C(=O)N(CCOc3cc(O)c4c(=O)cc(-c5ccccc5)oc4c3)c3ccccc32)cc(OC)c1O | 93.3% |
| O=C1c2ccccc2-c2c1c1ccncc1c(=O)n2CCCn1ccnc1 | 56.4% |
| COc1cc(OCc2cccc(-c3ccccc3)c2C)cc(OC)c1CN1CCCCC1C(=O)NCCOCCOCCN (stereo unspecified) | 20% |
| COc1ccc(-c2cn(Cc3ccc4c(Br)cc(Br)c(O)c4n3)nn2)cc1 | 107% |
| O=c1c(Cc2ccc(F)cc2)cc(-c2ccccc2)nn1C/C(=N/O)c1ccccc1 | 47.9% |
| C1=C2CCCC3=Cc4ccccc4OC23Oc2ccccc21 | 25.4% |
| N/C(=N\c1nc2ccccc2s1)NC(=O)Nc1ccccc1 | 28.3% |

| Structure (SMILES) | growth |
| --- | --- |
| C=C(C)[C@@H]1CC[C@]2(COCCCNCCCN)CC[C@]3(C)[C@H](CC[C@@H]4[C@@]5(C)CC[C@H](OCCCN)C(C)(C)[C@@H]5CC[C@]43C)[C@@H]12 | -31.1% (active) |
| N#CC1=C(N)Oc2c(ccc3ccccc23)C1c1cc2ccccc2n2nnnc12 (stereo unspecified) | 48.4% |
| CC(C)(C#N)c1cc(C(=O)Nc2cc(Nc3ncccc3-c3ncnc4nc[nH]c34)ccc2F)cc(C(F)(F)F)c1 | 11.9% |
| CN1CCN(CC(=O)N(C)c2ccc(N=C(c3ccccc3)c3c(O)[nH]c4ccc([N+](=O)[O-])cc34)cc2)CC1 | 28.6% |
| Cc1c(Cl)cccc1NC(=O)c1sc2nc3c(cc2c1N)CCCC3 | 22.1% |
| COC(=O)c1c(C)nc(C)c2c1C(=O)C(Br)=C(NCCN1CCOCC1)C2=O | 56.5% |
| COc1ccccc1NC(=O)n1c(=O)cc(C)c2ccc(O)cc21 | 110% |
| C#CCOC(=O)C(N)CSSCC(N)C(=O)O (stereo unspecified) | 104% |
| CN(C)CCOc1nc2c3cc([N+](=O)[O-])ccc3nn2c2ccccc12 | 33.9% |
| CC(=O)Oc1ccccc1C(=O)N(Cc1ccc2c(Cl)cc(Cl)c(O)c2n1)c1ccccc1 | 93.7% |
| C=CCOC(=O)C1=C(C)N(CC)C(=O)N(CC)C1c1c(Cl)n(C)c2ccccc12 (stereo unspecified) | 96.9% |
| CNC(=O)c1cc(Oc2ccc3nc(NC(=O)c4cc(C(F)(F)F)cc(C(F)(F)F)c4)sc3c2)ccn1 | 19.1% |
| COc1cc(C2=Nc3c(N)nc(N)nc3NC(c3cccc(Nc4ccnc5cc(C(F)(F)F)ccc45)c3)C2)cc(OC)c1OC (stereo unspecified) | 70.5% |
| c1ccc2[nH]c(-c3ccc(-c4nccc5c4[nH]c4ccccc45)cc3)nc2c1 | 44.9% |
| COc1ccc(/C=C2/CCc3cc4ccc(OC)cc4[o+]c32)c(O)c1 | 84.1% |
| Cc1c(-c2cnc3ccc(Cl)cc3c2C(=O)O)nnn1-c1ccc(Cl)cc1 | 93.8% |
| COc1ccc(NC(=O)c2ccc(NC3=C(c4ccc(Cl)cc4)C(=O)NC3=O)cc2)cc1 | 86.3% |
| O=C1CC2C=CCN2C=C1NC(=O)c1ccccc1 (stereo unspecified) | 102% |
